Screening results from PubChem BioAssay.
A selection: hits, their analogues and other compounds. The true share with any hit is near 17%.
ClpP mod: qHTS Assay for Activators of ClpP | purified B. subtilis ClpP, FRET peptide cleavage, 20 min | Potency, µM (doses to about 57.5 µM), without a hit: top-dose activity change, negative = active | 340,000 tested, 1.9% active; active = well fitted falling curve with a large enough effect; inconclusive = small, poorly fitted or top-dose-only effect; inactive = no such curve, though single readings can be large or run the other way; also: the source files actives as falling curves though it sought activators and does not explain the sign; nearly all actives have a fitted effect of over 65% in size
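ClpP 10 microg/mL final, pH 8 Tris/KCl buffer with BSA, glycerol, Tween-20; compound pinned in; FRET-FV substrate; RT 20 min; Ex320/Em430; ΔFRET vs ADEP 5.8 microM, DMSO, no enzyme.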
TDP1 inh: qHTS Assay for Inhibitors of Tyrosyl-DNA Phosphodiesterase (TDP1). 350,000 tested, 0.28% active. Potency, µM (titrated, usually from 130 µM), inactives show at the highest dose activity change, negative = inhibition, hits mostly inhibitors. recombinant TDP1, AlphaScreen DNA substrate cleavage. Tyrosyl-DNA phosphodiesterase 1 (Homo sapiens), Q9NUW8; also: % is scaled to controls: 0 for no effect and ±100 for the full control effect; nearly all actives have a fitted effect of over 40% in size
Target sequence (Q9NUW8 whole entry, looked up): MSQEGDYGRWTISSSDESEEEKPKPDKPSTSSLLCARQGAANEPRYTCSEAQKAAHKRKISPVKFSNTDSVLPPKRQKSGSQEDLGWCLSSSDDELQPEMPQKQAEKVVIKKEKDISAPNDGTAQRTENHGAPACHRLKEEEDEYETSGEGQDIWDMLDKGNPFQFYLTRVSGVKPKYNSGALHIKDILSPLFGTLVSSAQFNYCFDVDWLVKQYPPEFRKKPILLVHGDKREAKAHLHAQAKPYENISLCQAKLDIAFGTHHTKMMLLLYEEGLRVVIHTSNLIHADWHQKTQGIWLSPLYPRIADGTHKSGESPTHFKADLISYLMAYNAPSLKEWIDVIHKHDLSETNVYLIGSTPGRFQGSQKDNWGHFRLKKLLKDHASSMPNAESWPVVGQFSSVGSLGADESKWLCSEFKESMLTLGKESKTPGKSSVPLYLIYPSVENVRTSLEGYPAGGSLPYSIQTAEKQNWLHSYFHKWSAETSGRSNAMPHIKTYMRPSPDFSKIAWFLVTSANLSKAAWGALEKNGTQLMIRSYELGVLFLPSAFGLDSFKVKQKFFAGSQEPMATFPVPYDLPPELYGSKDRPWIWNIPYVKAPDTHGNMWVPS
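Recombinant E. coli-expressed Tdp1 (1 nM) preincubated with compound 15 min at RT, then 5'-biotin/3'-phosphotyrosine-FITC DNA substrate (15 nM) added for 5 min. AlphaScreen beads (10 ug/ml) added, 10 min RT; tyrosine-FITC cleavage read as signal loss.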
TDP1 cell noCPT: qHTS for Inhibitors of human tyrosyl-DNA phosphodiesterase 1 (TDP1): qHTS in cells in absence of CPT. Potency, µM (top dose mostly 46.2 µM), for inactives: at the highest dose activity change, negative = growth inhibition, actives largely listed as inhibitors. AID 686978, 2013. DT40 Tdp1-/- hTDP1 cells, no CPT, ATP luminescence, 48 h. 420,000 tested, 15% active; also: % is scaled to controls: 0 for no effect and ±100 for the full control effect; nearly all actives have a fitted effect of over 55% in size
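Seeded 400 DT40-hTDP1 cells/well (vehicle DMSO, no 20 nM CPT); pinned compounds; ≥48 hr at 37 °C; CellTiter-Glo luminescence as viability measure.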
TDP1 cell CPT: qHTS for Inhibitors of human tyrosyl-DNA phosphodiesterase 1 (TDP1): qHTS in cells in presence of CPT. chicken DT40 Tdp1-/-;hTDP1 cells + 20 nM CPT, ATP luminescence, 48 h. Potency, µM (titrated, usually from 46.2 µM), without a hit: top-dose activity change, negative = growth inhibition, usual class: inhibitors. 420,000 tested, 12% active; also: % is scaled to controls: 0 for no effect and ±100 for the full control effect; nearly all actives have a fitted effect of over 55% in size
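Cell growth measured by CellTiter-Glo luminescence after a minimum 48 h, 37 C compound exposure with 20 nM CPT in Tdp1-knockout DT40 cells stably expressing hTDP1, seeded 400/well; qHTS titration format.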
Active calls of the source: *; [ ] = dose if it differs, or a comment. Unless noted, calls follow the shape of the dose curve; as a rule, active = well fitted curve in the direction sought with a large enough effect; inconclusive = small, poorly fitted or top-dose-only effect, or another doubt; inactive = no such curve, though single readings can be large; an effect the other way counts as inactive or inconclusive. Potency is read from the fitted curve at half-maximal effect.

For c1ccc2c(N3CCNCC3)nc(-c3ccc4c(c3)OCO4)nc2c1 the results were TDP1 inh 9.7%[56.1 µM], TDP1 cell noCPT 20.6µM* and TDP1 cell CPT inconclusive.
COc1cc(-c2cc(C(=O)Nc3ccc(S(=O)(=O)Nc4ncccn4)cc3)c3ccccc3n2)cc(OC)c1OC was read as ClpP mod -4.3%, TDP1 inh 1.2%, TDP1 cell noCPT inconclusive and TDP1 cell CPT inconclusive.
COc1ccc(C(C(=O)Nc2ccc3c(c2)OCO3)N(C)C(=O)Cc2c[nH]c3ccccc23)cc1 (configuration not stated) was read as ClpP mod -4.1%, TDP1 inh 1.2%, TDP1 cell noCPT inconclusive and TDP1 cell CPT 18.4µM*.
Screening CCOC(=O)c1c(NC(=O)c2cc(-c3ccc(O)cc3)on2)sc(C(C)=O)c1C returned ClpP mod -0.1%, TDP1 inh -10.5%, TDP1 cell noCPT 5.8µM* and TDP1 cell CPT 4.61µM*.
`COc1cc2ccccc2cc1C(=O)N1CCN(C(C)=O)CC1` gave ClpP mod inconclusive, TDP1 inh 0.7%, TDP1 cell noCPT -0.2% and TDP1 cell CPT 15.9%.
COc1ccc(C2Nc3ccc(NC(C)=O)cc3C(=O)N2Cc2cccc(Cl)c2)cc1COc1ccc(NC(C)=O)cc1 (configuration not stated) was read as ClpP mod inconclusive, TDP1 inh -4.9%, TDP1 cell noCPT 10µM* and TDP1 cell CPT 12.6µM*.
`CCOc1cc(NC(=S)NC)c(OCC)cc1NC(=O)c1ccco1` gave ClpP mod 0.4%, TDP1 inh -5.4%, TDP1 cell noCPT -7.0% and TDP1 cell CPT -6.2%.
`Clc1ccccc1-c1nnc2sc(C3COc4ccccc4O3)nn12` (configuration not stated) gave ClpP mod -2.2%, TDP1 inh 2.1%, TDP1 cell noCPT -22.8% and TDP1 cell CPT inconclusive.
Cc1ccc(-n2cc(CN(C)Cc3ncc[nH]3)c(-c3cccc(C)c3)n2)cc1 was read as TDP1 inh 6.0%, TDP1 cell noCPT 23.1µM* and TDP1 cell CPT inconclusive.
Screening O=C(Nc1ccc2oc(-c3cccnc3)nc2c1)c1ccc(-c2ccccc2OC(F)(F)F)o1 returned ClpP mod -6.7%, TDP1 inh 5.7%[2.28 µM], TDP1 cell noCPT 9.2µM* and TDP1 cell CPT 10.3µM*.
`CCn1c(N2CCN(S(=O)(=O)c3ccccc3)CC2)nc2ccccc21` gave ClpP mod -0.9%, TDP1 cell noCPT 18.4µM* and TDP1 cell CPT inconclusive.
Screening Cc1ccc2nsnc2c1NC(=O)c1ccc(-c2cc(Cl)ccc2Cl)o1 returned ClpP mod -19.7%, TDP1 inh -2.9%, TDP1 cell noCPT inconclusive and TDP1 cell CPT inconclusive.
Screening COc1ccccc1NC(=O)Nc1nnc(C(C)C)s1 returned ClpP mod -0.5%, TDP1 inh 2.6%, TDP1 cell noCPT -19.0% and TDP1 cell CPT -4.2%.
For Cc1ccc(SCCC(=O)N/N=C/c2ccccc2O)cc1 the results were TDP1 inh 2.7%, TDP1 cell noCPT 1.3µM* and TDP1 cell CPT 0.651µM*.
O=C(CCCc1c[nH]c2ccccc12)N[C@@H](Cc1c[nH]c2ccccc12)C(=O)O was read as ClpP mod -7.1%, TDP1 cell noCPT -8.6% and TDP1 cell CPT -12.7%.
For CCOc1ccc(CNC(=O)c2ccc3c(c2)nc2n3CCCCC2)cc1 the results were ClpP mod -4.2%, TDP1 inh 8.1%, TDP1 cell noCPT -33.5% and TDP1 cell CPT -24.6%.
C=CCN(c1ccccc1OC)S(=O)(=O)c1ccc(Cl)c(C(=O)NCc2ccco2)c1 was read as ClpP mod -2.2%, TDP1 cell noCPT 13µM* and TDP1 cell CPT 18.4µM*.
For COC(=O)COc1ccc2c(c1)O/C(=C\c1cccc([N+](=O)[O-])c1)C2=O the results were ClpP mod 0.6%, TDP1 cell noCPT 13µM* and TDP1 cell CPT 18.4µM*.
Screening COC(=O)[C@@H]1[C@@H](O)[C@]2(O)c3ccccc3O[C@]2(c2ccccc2)[C@H]1c1ccccc1 returned TDP1 inh 9.0%[21 µM].
